Test results as given in PubChem BioAssay AID588345 (Broad Institute, 2011).
Screen size: about 1,300 compounds; about 850 (65%) were called active. Roughly 1% stayed inconclusive and do not appear here. No rule for the calls is given here. The set was probably picked from earlier hits. These entries were drawn from the full list. Potency and affinity values are given separately.

What follows are compounds tested against Dual specificity tyrosine-phosphorylation-regulated kinase 1A (Rattus norvegicus) (UniProt Q63470) (assay: rat Dyrk1A kinase inhibitors, dose response, biochemical, cherry-pick, plate reader, 2124-01 (AID 588345)). Conditions: Dyrk1A kinase biochemical assay; series mostly up to 12 µM; activity change, negative = inhibition: at the top concentration.

Activity change, negative = inhibition, inactive:
CCCOc1ccc(/C=N/NC(=O)CN2CCCCC2)cc1 -2.8%
COc1ccc(/C=C2\SC(N3CCc4ccccc4C3)=NC2=O)cc1 -31.4%
Cc1cccc(NC(=S)NN2CCN(C)CC2)c1 -6.09%
O=C1[C@H]2[C@H](C=CC[C@H]2C(=O)N2CCOCC2)CCN1Cc1ccccc1 5.23%
CCOC(=O)C1CCCN(c2c(NCCN(C)Cc3ccccc3)c(=O)c2=O)C1 (stereo not given) -7.74%
COCCN=C1N[C@@H](c2cccc(C(F)(F)F)c2)C(C(=O)OC)=C(C)N1Cc1ccccc1 -0.582%
O=C1OCc2cccc3cccc1c23 4.49%
Nc1ncnc(N)c1N=Nc1ccccc1 10.3%
CCN(CC)c1ccc(/C=C2\C(=O)c3ccc(C(=O)O)cc3C2=O)cc1 4.65%
CCOC(=O)C1=C(C)OC(N)=C(C#N)C1c1ccc(O)c(OC)c1 (stereo not given) 7.18%
O=c1[nH]c(=S)[nH]c2sccc12 -5.08%
O=C(COC(=O)c1cccs1)c1ccc2ccccc2c1 -4.36%
CCc1ccccc1NC(=O)C1CCCN(S(=O)(=O)c2ccc3c(c2)CC(C)N3C(C)=O)C1 (stereo not given) -3.11%
CCOC(=O)C(Cc1ccc(O)cc1)NC(=O)CCc1c[nH]c2ccccc12 (stereo not given) 0.971%
CC(C)(C)[C@H]1C=C(C(=O)N2CCN(Cc3ccccc3)CC2)O[C@@H](OCCCCO)C1 0.688%
COc1ccc2c(Cl)c(C(=O)N/N=C/c3cccnc3)sc2c1 7.43%
COc1ccccc1NC(=S)N/N=C/c1ccc(O)cc1 -0.12%
Cc1ccc(CN2CCN(c3ncccn3)CC2)o1 -2.31%
O=C1CCN(CCCc2ccccc2)CCN1[C@H](CO)c1ccccc1 5.58%
Oc1ccc(-c2nc3ncccn3c2Nc2ccc3c(c2)OCO3)cc1 0.488%
O=[N+]([O-])c1ccc(O)c(C=NNc2ccc(S(=O)(=O)O)cc2)c1 2.14%
Cc1cccc2nc(-c3cccc(NC(=O)c4ccc(Cl)cc4)c3)cn12 -7.42%
COc1ccc2c(c1)OC[C@H]1[C@H]2N2C(=O)CN(CC3CCCO3)C(=O)[C@@]2(C)[C@H]1c1ccccc1 (stereo not given in full) 15.3%
COc1ccccc1-c1sc2ccccc2c1C#Cc1ccc(N(C)C)cc1 11.4%
O=C(O)c1cc(N/N=C/c2c(O)ccc3ccccc23)ccc1Cl -0.869%
COc1cccc(-c2noc(N)c2C#N)c1 4.6%
N#Cc1c2ccc(O)cc2n2ccccc12 -4.28%
COc1ccc2c(c1)CCc1cn3nc(C)cc3nc1-2 -83.2%
COc1ccc2c(c1)CCc1cc(C(=O)O)sc1-2 -18.2%
COC(=O)c1sc2cnccc2c1N -37.3%
Brc1ccccc1C1=Nn2c(nnc2-c2ccccc2)SC1 -4.23%
COc1ccc(OC)c(C2=Nn3c(nnc3-c3ccco3)SC2)c1 10.8%
CCOC(=O)C1CCCN(c2c(N3CCN(C4CCCCC4)CC3)c(=O)c2=O)C1 (stereo not given) -3.65%
CC(C)Oc1ccc(C2CNC(=O)C2)cc1 (stereo not given) 5.01%
COC(=O)c1c(-c2ccc(S(C)(=O)=O)cc2)sc2ccc(OC)cc12 3.56%
COC(=O)c1[nH]c2cc(OC)ccc2c1N -3.32%
Cc1ccc2c(c1)N(CC(=O)NC1CCCCC1)C(=O)c1cccnc1O2 5.4%
CCN1CCN(CCCNC(=O)c2cc3cc4ccc(OC)cc4nc3o2)CC1 -30.7%
COc1cccc(Cn2nnc(C(=O)NCCc3ccc(Cl)cc3)c2N)c1 4.5%
CCCCN(CC)CCCNC(=O)c1cc2cc3ccc(OC)cc3nc2o1 14%
COCCNC(=O)c1cc2cc3ccc(OC)cc3nc2o1 -36.9%
COc1ccc2cc3cc(C(=O)NCCCN4CCC(C)CC4)oc3nc2c1 -21.4%
O=S1(=O)N=C(N(Cc2cccs2)c2ccc(O)cc2)c2ccccc21 -39.4%
CCCCC(=O)Nc1cc(Cl)ccc1C(=O)O 2.42%
CC(C)CC(NC(=O)C1CCC(C)CC1)C(=O)Nc1ccc2c(c1)OCCO2 (stereo not given) -0.401%
O=C(O)c1cc2ccccc2c2cc(Br)ccc12 6.75%
CCOCC(=O)Nc1nc2c(s1)C(=O)CC(C)(C)C2 -6.16%
O=C1CCCc2c1cc(C(=O)NCCCN1CCOCC1)c(=O)n2-c1ccc(Cl)cc1 15.7%
CCOc1ccccc1C(=O)Nc1ccccc1C(N)=O 16.9%
c1ccc2c(-c3nc(C4CCCCC4)no3)cc(-c3ccncc3)nc2c1 -12.2%
O=C(/C=C/c1ccccc1)Nc1cccc(C(=O)NC2CC2)c1 -23.3%
COc1cccc(C(=O)NNC(=O)/C=C/c2ccccc2)c1 -0.825%
O=C(O)/C=C/c1ccc2noc(-c3ccccc3)c2c1 9.02%
Nc1nonc1-n1nnc(C(=O)N/N=C\c2ccncc2)c1CN1CCCCC1 16.2%
COc1cc2cnc(-c3ccccc3)c(-c3ccc([N+](=O)[O-])cc3)c2cc1OC 5.36%
COC(=O)CSc1nc(N)c(C#N)c(C(C)C)c1C#N 4.01%
COc1ccc2nc3c(cc2c1)c(NC(=O)C1CCCO1)nn3CC(C)C (stereo not given) -39%
N#Cc1nc(-c2cccs2)oc1NCc1ccccc1Cl 4.98%
Cc1cccc(Cl)c1OCCCCn1ccnc1 -0.832%
c1cncc(-c2nc(NCCCn3ccnc3)c3ccccc3n2)c1 -32%
COc1cc(O)c2c(=O)c3c(O)ccc(O)c3oc2c1 15.1%
O=C(NN1C(=O)/C(=C/c2ccc(O)c([N+](=O)[O-])c2)SC1=S)c1ccccc1Cl 12.1%
CCCCOc1cccc(C(=O)NC(=S)Nc2ccc(Cl)c(C(=O)O)c2)c1 4.19%
CCC(=O)Nc1nc(-c2ccc3c(c2)OCCO3)cs1 -27.9%
CC(C)c1nnc(NC(=O)Cn2nc(-c3ccc4c(c3)OCCO4)ccc2=O)s1 5.79%
CSCC(=O)Nc1nc(-c2ccc3c(c2)OCCO3)cs1 -45.8%
c1ccc(Cc2nnc3sc(-c4ccc5c(c4)OCCO5)nn23)cc1 2.39%
Cn1nnnc1Sc1ncnc2scc(-c3ccc[nH]3)c12 6.62%
CCCn1cnc2scc(-c3ccc(OC)cc3)c2c1=O 8.44%
COCCCN(C(C)=O)c1nc(-c2ccc(OC)cc2)cs1 1.75%
COc1cc(CO)cc(Br)c1OCc1cccnc1 -1.47%
COc1cccc(/C=N/n2c(COc3ccccc3)n[nH]c2=S)c1O -73.5%
COC(=O)C1=C(C)N(CCCC(=O)O)C(=O)NC1c1ccc(Cl)cc1 (stereo not given) 1.53%
COc1ccc(-n2c(C)nc3cc(C(=O)NCc4ccc5c(c4)OCO5)ccc32)cc1 -5.27%
COc1ccc(-n2c(C)nc3cc(C(=O)NCc4ccco4)ccc32)cc1 6.49%
